According to the supplement of paper PMC10681739:

What was measured:
ETS1 [1] = target: T1, ETS1 (UniProt P14921); test: ETS1 binding intensity (PBM fluorescence), ETS1 alone (arbitrary fluorescence units); higher = stronger binding; conditions: ETS1 concentration 1 nM; RUNX1 concentration 0 nM
T1 sequence: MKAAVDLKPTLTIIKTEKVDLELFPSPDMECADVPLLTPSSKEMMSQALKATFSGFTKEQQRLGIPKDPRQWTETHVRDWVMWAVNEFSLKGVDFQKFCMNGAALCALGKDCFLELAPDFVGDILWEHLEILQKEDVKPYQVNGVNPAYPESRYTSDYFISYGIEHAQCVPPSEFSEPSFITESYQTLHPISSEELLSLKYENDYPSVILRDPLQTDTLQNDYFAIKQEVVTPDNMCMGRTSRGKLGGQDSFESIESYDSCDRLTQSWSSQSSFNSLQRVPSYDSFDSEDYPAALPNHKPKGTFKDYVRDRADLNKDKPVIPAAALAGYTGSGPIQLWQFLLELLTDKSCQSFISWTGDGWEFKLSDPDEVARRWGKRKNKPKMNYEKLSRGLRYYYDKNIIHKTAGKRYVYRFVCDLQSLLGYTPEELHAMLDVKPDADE

RUNX1 [2] = target: RUNX1 (UniProt Q01196); test: RUNX1 binding intensity (PBM fluorescence), RUNX1 alone (arbitrary fluorescence units); higher = stronger binding; conditions: RUNX1 concentration 2 nM; ETS1 concentration 0 nM
Sequence of RUNX1 (Q01196 whole entry): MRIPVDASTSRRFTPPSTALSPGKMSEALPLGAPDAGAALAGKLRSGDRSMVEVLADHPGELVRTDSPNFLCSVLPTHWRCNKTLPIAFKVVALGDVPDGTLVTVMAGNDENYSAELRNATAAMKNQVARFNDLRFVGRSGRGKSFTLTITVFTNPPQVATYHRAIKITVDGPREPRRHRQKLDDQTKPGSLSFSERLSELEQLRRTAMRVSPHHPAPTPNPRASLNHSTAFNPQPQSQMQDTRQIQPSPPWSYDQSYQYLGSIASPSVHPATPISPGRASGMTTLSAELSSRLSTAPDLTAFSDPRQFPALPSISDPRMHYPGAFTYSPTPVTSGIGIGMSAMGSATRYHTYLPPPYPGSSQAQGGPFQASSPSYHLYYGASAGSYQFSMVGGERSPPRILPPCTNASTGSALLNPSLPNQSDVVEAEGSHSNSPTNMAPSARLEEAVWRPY
Procedure: (§1)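 Cooperative gcPBM on 36-bp genomic probes with neighbouring ETS1 and RUNX1 sites. Recombinant human RUNX1 (2 nM) was incubated alone or with ETS1 (25 nM) and detected with anti-RUNX1 antibody plus Alexa488 secondary. Values are medians over 4 replicate spots; the RUNX1+ETS1 data were normalised to the RUNX1-only data. The probes sit in constant array flanks that are not printed.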

ETS1 [3] = target: T1, ETS1; test: ETS1 binding intensity (PBM fluorescence) in presence of RUNX1, normalised to ETS1-only experiment (arbitrary fluorescence units); higher = stronger binding; conditions: ETS1 concentration 1 nM; RUNX1 concentration 25 nM
RUNX1 [4] = target: RUNX1 (UniProt Q01196); test: RUNX1 binding intensity (PBM fluorescence) in presence of ETS1, normalised to RUNX1-only experiment (arbitrary fluorescence units); higher = stronger binding; conditions: RUNX1 concentration 2 nM; ETS1 concentration 25 nM
Procedure: as §1
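Wherever RUNX1 binding intensity (PBM fluorescence) in presence of ETS1, normalised to RUNX1-only experiment is given: Full-length recombinant human ETS1 or RUNX1 bound to double-stranded 36-bp genomic probes on microarrays, detected by protein-specific primary antibody and Alexa488 secondary, spot fluorescence as median of four replicate spots.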
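Wherever RUNX1 binding intensity (PBM fluorescence), RUNX1 alone is given: Full-length recombinant human RUNX1 bound to double-stranded 36-bp genomic probes on a high-density microarray, scored as Alexa488 fluorescence per spot via anti-RUNX1 antibody, median of four replicate spots.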

Sequence | ETS1 binding intensity (ETS1 [1]) | RUNX1 binding intensity (RUNX1 [2]) | ETS1 binding intensity (ETS1 [3]) | RUNX1 binding intensity (RUNX1 [4])
AGTGGAGTAGGAACCGGAAAACCACAATAAGTCCCA | 2170 | 1470 | 12400 | 3630
CCGGGACCGGAAGAGGGAGCCGTGGTTGCTGGAACT | 3040 | 744 | 4030 | 1960
TTTCAAAACCCGGAAATGACCGCCAGGCTGGCATCA | 7800 | 859 | 6320 | 1380
CATGGTGGTGACGCAGGATGTGGTGGTGGTGTAGAA | 2600 | 707 | 5340 | 937
AAGGGAGCCGCCCGGAAACCGCGCGGCAAAGATGCC | 1560 | 734 | 2940 | 1050
ACCTCATCCTGCTGTTCTTGTGTGTGGTTGAGCAGT | 453 | 944 | 432 | 1340
ACAGAGAAGCTTCCTATTGTGGGATTCACCACCACC | 623 | 735 | 705 | 942
CAGCAGCACCTGCATCCGCTGCGGGAGTCCGAGCCG | 515 | 778 | 491 | 1030
CACTTCCGGGTCGTCAGCTCAGTTCTGCGGTTTCTG | 1030 | 4240 | 5740 | 12800
TCAGAGACTTCCGCTCAGCAGCAGCTGCGGCCAGGC | 966 | 671 | 1330 | 1850
CCAATGGGCAGGCGGAAACCGCGGGCTCGTGCTCCC | 1580 | 956 | 2900 | 1350
CCCCTTCCCGTTCTCCGAAAGTGCGCGGGTTGGAGC | 489 | 792 | 361 | 1230
TGCCCTGACTTCCTGGTCCTGTGGTCAAGGATGGGG | 1340 | 889 | 2810 | 2000
GGTGGCAACATCCTGGGGAGGGGAACCCACAGGGGA | 364 | 835 | 452 | 1100
CAGAAAGAGGAAATGATGCGAGTCCACACCGCAGGC | 788 | 703 | 2610 | 1170
CGACCGGAACCACTCTGAGGCGCTGCCGCAGACACC | 533 | 919 | 583 | 1010
AGTTTCTTCTTTCCGGTGGGTTTGTGGTCTTGCTGA | 1160 | 1390 | 2990 | 2770
CGCCTACTCTACTTCCGCGGTCGGCCGGGTAAGGAC | 603 | 2130 | 754 | 2900
ACAGGAAGAGATATTATATCTCCCTGCGGTTGGTTT | 583 | 904 | 2430 | 779
GATGAAAGAGGAAGTTCTCAAACCACCTTGCCAGTG | 1170 | 768 | 1490 | 1110
TGCCGCGGATACCCAGCCAGCGGCAGTGCGGTTAAC | 349 | 1140 | 955 | 1210

Sequence | ETS1 binding intensity (ETS1 [1]) | RUNX1 binding intensity (RUNX1 [2]) | ETS1 binding intensity (ETS1 [3]) | RUNX1 binding intensity (RUNX1 [4])
AGATGAGGAAGTTGGGGTTTAGAGTGGTTAAACTGT | 502 | 698 | 655 | 1020
CTGGTAGAAAAGGAAGCAGGTTGTGGTGAGCATTTA | 837 | 767 | 1720 | 932
TGGCTTGTTTCCGGTTCCTCTGTGGCGCCGTTCTCG | 3480 | 938 | 2820 | 2890
CCCTCAGCGGAAGTGGAAGCTGTGGTTTCCAAAGGC | 4750 | 916 | 17000 | 3570
GACCTGGGCAGGAAGAGCGGCATGTGGGGCCCCCTG | 875 | 714 | 795 | 874
CTTCTGGCGGAAGCGGCACAAGCCGCAGTACAGCGC | 1070 | 738 | 2370 | 1190
AGCTAAACCCAGTTCCGGTGCTGTGGGGAGCTCAGA | 858 | 741 | 908 | 1990
CATGTGCTTCCGGCTTGATCTGTGGTTATTCTGGTT | 1370 | 1270 | 2980 | 3010
CCTGCTGCTTCCGCCCGGAGTTGTTGTGGGCTCCAG | 643 | 806 | 661 | 1870
GGCTGGGGCGGTATCCTGTGGTCTTACTCTGGTGAC | 445 | 1520 | 437 | 2620
GGTTCTCTAGGGAGAGGATGTGGGTTTGTCTCTGGG | 1820 | 791 | 6540 | 1570
GCACCACCGGAAGTAGGGCTCAACCACCGCTCATTT | 10300 | 1000 | 13400 | 1980
AGCGTTTCCTGCCTGTCTGGGGCTGACAAACCACAA | 623 | 930 | 492 | 2120
CAGATTCAAGGAAGTGGTGGTGGTTTGGTGTCGTTG | 738 | 755 | 1370 | 907
GCGCGGGCAACTTCCGGTGTGGGTGACGAGTGGTGG | 10900 | 778 | 12700 | 2700
AGAAACATCCTGCCCAGCCACCTGACCACAAGGCAC | 377 | 1280 | 1070 | 3130
CTCTCCACCTCCTTCCGACCAGGACCGCACCCCCCC | 986 | 1990 | 939 | 1650
ACCTGCACTTCCTCCTCCCTAGACCGCACCCTTCTC | 491 | 2840 | 600 | 4300
CAAAAGTGCTTCCTCTCGAGGGGTTGTGGTTCTTAC | 396 | 716 | 520 | 1070
AAAACAAGGACTTCCGCCTCCCTGCGGTCCCTCCCC | 2140 | 894 | 2730 | 1880
GCAACAGGAAGGACCAAGTCCCCTCCCGCAATTTTA | 627 | 888 | 955 | 1020

Sequence | ETS1 binding intensity (ETS1 [1]) | RUNX1 binding intensity (RUNX1 [2]) | ETS1 binding intensity (ETS1 [3]) | RUNX1 binding intensity (RUNX1 [4])
GGCAACCTGAGCTTCCGTGTAAAACCACAGTGTGAC | 372 | 1100 | 964 | 1290
GTGTGAAGGAAGTGTGAGATCAAACCACAGCTGGGT | 457 | 874 | 901 | 947
CAACCTGCTATAAGGAAGTTAAACCGCAGCTCACCG | 718 | 3670 | 5980 | 5610
CCCAGGGCAGGAAGGGCCAAACCGCTACTGCCACTG | 882 | 744 | 2080 | 908
GAGCAGGAAGCACCCCCAGCACAGGCCTGCGGTGAG | 438 | 741 | 1350 | 911
CTGCACTTCCGGTCAGGCGGTCGGGCTGCGGGGCCC | 5690 | 739 | 6710 | 2680
CGAGCAGGAAGTGGCAAGATTTGATAGGCGGTCAGG | 1970 | 739 | 2940 | 1450
AAATACCAGCCCACTTCCTGTGGCTTTGATCTGCAG | 2090 | 855 | 3340 | 5090
CCCTTGCCAGAGGAAGCCACTGCCACCGCAGAAGCA | 417 | 970 | 1740 | 1080
CCCTACCTCTCCTTCCTGCCACAAGGGAAAGTCACT | 508 | 1390 | 481 | 2550
AAAATTAAAGCAGGAAGTAATCAACCACATCAAATG | 3130 | 761 | 9610 | 1610
CTTAAATGGGAAATGTAGGTGTGGTTAAGTCACAAA | 558 | 859 | 556 | 915
GTGAGTCACTTCCTGACCATGTGGGTTTTTGGTACG | 568 | 823 | 937 | 2090
CAGCTGCTGACAGGAAAACCACAGTGGAAGGGGAAG | 848 | 898 | 1550 | 1050
CTGAAACAGGAAACAGACAAAGCCACAAGGTTCGCA | 1840 | 746 | 5750 | 1780
CAGGTGTTCAGGAAACAAAACCACAGACTTTTTCAC | 562 | 4690 | 2370 | 6800
CGACAGAGGACACTTCCTTTTGCGGGTGGCGGCGAA | 550 | 697 | 1170 | 1460
CTCACAGAAGAGGCAGGAAGTGGTTTGAGTTATCAT | 9460 | 820 | 13700 | 1590
AGTTGTGTTTTAGGATGTGGTCAAAGCCCAACAGAG | 581 | 910 | 2150 | 1090
ACCAACCGGAAGTGATCGTGTTGTGGCCGAAGGAGG | 16100 | 785 | 18100 | 1590
CTCGTGGGTGCCGGAAGTGGAGGCGGTTGGTGGGGT | 15200 | 707 | 15900 | 1410

Sequence | ETS1 binding intensity (ETS1 [1]) | RUNX1 binding intensity (RUNX1 [2]) | ETS1 binding intensity (ETS1 [3]) | RUNX1 binding intensity (RUNX1 [4])
GAGCCACCGGAAACGGAGCTGCGGCCGCGCCCCGCC | 5340 | 747 | 7820 | 1650
CACTTCCCCCAGCCTCTCTTTTTAATACCACAATAG | 634 | 3520 | 876 | 3290
GAGGAGATTTCCGGCCCCCATCCCCGCAGCGACCTT | 1690 | 762 | 1990 | 1820
GAAGTCACTCAGGGAGGAAACCACAGGGCCGGTCCG | 466 | 880 | 1270 | 863
AGCACCCGGAAGTCGGAGCTGCGCACGCACCGCGGG | 2180 | 751 | 1910 | 1210
GGCCAACGAGAGCGCTTCCGGCCGCAGCCACGGCGG | 1950 | 735 | 3000 | 1420
CATTGATCAAAGACAGGATGTGGTAACAGGCAGTTA | 8340 | 760 | 39500 | 3100
GAGCGCCCACTTCCTGTTTACCACCCAGCCTCTTCG | 3670 | 1110 | 5330 | 7590
GATCTGTGCTCAGGATGTGGTGAGAGAATAAGGAAG | 1210 | 753 | 2870 | 1050
GCCCAGGAAGTGGGTACAAAATGAGCCACAAGACCT | 616 | 768 | 839 | 1610
CTCTGCTTCCTGTCTTTGAATGCCTCTGTGGTTTTC | 675 | 2080 | 2540 | 4320
TCAGCTGACACAGGAAGTGGTAAAGCTATTATCTGT | 9480 | 735 | 16400 | 2730
CTCCTCCCCCACTTCCTATTTTTACCGCAGTTGCAC | 752 | 4960 | 1340 | 7610
CGCCGGATGCATAAAAGACTGGCTGCGGTGGCTCAG | 604 | 724 | 1300 | 973
GGTCTCTGCTTCCGGTCCTTGTGGTAGCACCTCTGT | 4510 | 936 | 5180 | 2710
TTAAACACGGAAGTGCATCGGTTGTTGTGGTTATTC | 1260 | 845 | 4360 | 1150
TCTTGAGGGTCAGGATGTGGTGAGGCCAGAGAAGGC | 951 | 808 | 2120 | 1420
CCGCCCTAGAGCAGGAAATAGCGGTCAGCGCCAGCT | 2740 | 857 | 7280 | 1980
